The record followed here is PubChem BioAssay (NCATS).

The nature of experiment [1]: Drug repurposing screens with cells derived from glioblastoma tumor samples (AID 1345199). Further: nearly all actives have a fitted effect of over 40% in size. Further: potency means the concentration at half of the fitted maximal effect. On activity, negative = cell killing: on the % scale 0 is the no-effect control and ±100 the full control effect. To be noted: GBM patient neurospheres viability, ATP luminescence, 48 h. An outline of the steps:
(§1)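 Primary testing used CD133+ neurospheres from four GBM patients, seven concentrations, 48 h exposure and ATP-based viability; confirmation added three slower-growing patient lines.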

For the next experiment, the system named is C33A. As to the kind of experiment: Primary qHTS to identify gynecologic anti-cancer compounds using libraries of approved drugs and bioactive compounds (AID 1345084). Further: nearly all actives have a fitted effect of over 55% in size. Further: potency means the concentration at half of the fitted maximal effect. To be noted: Gynecologic cancer cell panel viability, ATPlite luminescence, 48 h; series mostly up to 57.5 µM. Summed up: (§2)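 Five-point cytotoxicity, 48 h drug exposure at 37 C, 5% CO2, on cells seeded 16 h beforehand. ATP content read by ATPlite luminescence.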
A general note: In qHTS, concentration-response curves come from the screen itself.

Another experiment concerns CAOV3. The description is as above. The settings on record: Gynecologic cancer cell panel viability, ATPlite luminescence, 48 h; series mostly up to 57.5 µM. Summed up:
as §2

A further experiment relates to CASKI. Described as above. To be noted: Gynecologic cancer cell panel viability, ATPlite luminescence, 48 h; series mostly up to 57.5 µM. Summed up:
as §2
A general note: Cellular ATP, detected with luciferase, serves as a proxy for viable cell number.

The next experiment concerns Es-2. The description is as above. To be noted: Gynecologic cancer cell panel viability, ATPlite luminescence, 48 h; series mostly up to 57.5 µM. Summed up:
as §2

Another experiment concerns HeLa. The experiment is described as above. The settings on record: Gynecologic cancer cell panel viability, ATPlite luminescence, 48 h; series mostly up to 57.5 µM. An outline of the steps:
as §2

The next experiment relates to Hek293T. Described as above. To be noted: Gynecologic cancer cell panel viability, ATPlite luminescence, 48 h, control line for the selectivity index; series mostly up to 57.5 µM. An outline of the steps: as §2
In a further experiment the test system is OV90. The experiment is described as above. The settings on record: Gynecologic cancer cell panel viability, ATPlite luminescence, 48 h; series mostly up to 57.5 µM. An outline of the steps: as §2
The next experiment has as its system PA-1. The description is as above. To be noted: Gynecologic cancer cell panel viability, ATPlite luminescence, 48 h; series mostly up to 57.5 µM. An outline of the steps: as §2
For a further experiment, the system named is SKOV3. The description is as above. To be noted: Gynecologic cancer cell panel viability, ATPlite luminescence, 48 h; series mostly up to 57.5 µM. Summed up:
as §2

In a further experiment the test system is Tov-21-G. Described as above. The settings on record: Gynecologic cancer cell panel viability, ATPlite luminescence, 48 h; series mostly up to 57.5 µM. An outline of the steps:
as §2

The test system of a further experiment is Tov112D. Described as above. The settings on record: Gynecologic cancer cell panel viability, ATPlite luminescence, 48 h; series mostly up to 57.5 µM. An outline of the steps: as §2
A further experiment relates to JEG-3. The description is as above. The settings on record: Gynecologic cancer cell panel viability, ATPlite luminescence, 48 h; series mostly up to 57.5 µM. Summed up: as §2
In another experiment the test system is astro (control astrocytes). As to the kind of experiment: Drug repurposing screens with cells derived from glioblastoma tumor samples (AID 1345199). Further: nearly all actives have a fitted effect of over 40% in size. Further: potency means the concentration at half of the fitted maximal effect. On activity, negative = cell killing: on the % scale 0 is the no-effect control and ±100 the full control effect. The settings on record: viability, ATP luminescence, 48 h; series mostly up to 45.9 µM. An outline of the steps:
as §1

The target in experiment [2] is Nuclear receptor subfamily 1 group I member 2 (Rattus norvegicus) (UniProt Q9R1A7). As to the kind of experiment: qHTS assay for small molecule activators of the rat pregnane X receptor (rPXR) signaling pathway (AID 651751; call rule not given here; further: 0% is about no effect). To be noted: rPXR reporter cells, luciferase (One-Glo), 24 h.
Nuclear receptor subfamily 1 group I member 2 (Rattus norvegicus), sequence (Q9R1A7 whole entry, looked up): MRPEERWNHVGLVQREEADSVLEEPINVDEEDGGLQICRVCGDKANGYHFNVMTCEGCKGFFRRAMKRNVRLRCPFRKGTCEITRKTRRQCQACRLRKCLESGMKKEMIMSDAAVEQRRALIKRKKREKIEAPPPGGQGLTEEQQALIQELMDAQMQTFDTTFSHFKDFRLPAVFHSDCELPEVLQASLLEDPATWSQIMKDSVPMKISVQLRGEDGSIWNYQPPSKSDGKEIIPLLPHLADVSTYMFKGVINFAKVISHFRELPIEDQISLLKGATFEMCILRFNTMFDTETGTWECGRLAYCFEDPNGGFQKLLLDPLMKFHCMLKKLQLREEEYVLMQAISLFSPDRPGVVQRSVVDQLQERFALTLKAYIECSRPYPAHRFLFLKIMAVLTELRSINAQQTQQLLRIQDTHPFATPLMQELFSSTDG

Values without a mark were called inactive. Inconclusive results are not listed. Activity calls are given as the source filed them. Unless noted, the call rests on the fitted dose curve; in most records, active means well fitted curve in the direction sought with a large enough effect; inconclusive means small, poorly fitted or top-dose-only effect, or another doubt; inactive means no such curve, though single readings can be large; an effect the other way counts as inactive or inconclusive.

With `CC(=O)[C@H]1CC[C@H]2[C@@H]3CC[C@@H]4C[C@H](O)CC[C@]4(C)[C@H]3CC[C@]12C`, the activity, negative = cell killing in [1] (at 45.9 µM (top of the series), tumour line B) was -17.7%. Further, the Potency in experiment [1] (tumour line D) was 17800 nM (active).

On to `COC1C(O)C(C)OC(OC2C(CO)O[C@@H](O[C@@H]3CC4CCC5C(CC[C@]6(C)[C@@H](C7=CC(=O)OC7)CC[C@]56O)[C@@]4(C)[C@H](O)C3)C(O)C2O)C1O` (stereo partly specified), for which the Potency with C33A is 794 nM (active); in the experiment on CAOV3 it was 2820 nM (active); with CASKI, 2510 nM (active); in the experiment with Es-2, 2820 nM (active); in the experiment on HeLa, 2820 nM (active); with Hek293T it was 2820 nM (active). The Potency was 4470 nM (active) in the experiment with OV90; 2820 nM (active) with PA-1; 2820 nM (active) with SKOV3; 1000 nM (active) in the experiment on Tov-21-G; 501 nM (active) in the experiment with Tov112D.

Regarding `COC1C(O)C(OC2CCC3(C=O)C(CCC4C3CCC3(C)C(C5=CC(=O)OC5)CCC43O)C2)OC(C)C1OC1OC(CO)C(O)C(O)C1O` (stereo unspecified), the Potency was 501 nM (active) in the experiment on C33A; 2000 nM (active) with CAOV3; 891 nM (active) in the experiment on Es-2; 1260 nM (active) in the experiment with HeLa; 1000 nM (active) in the experiment on Hek293T; 2240 nM (active) in the experiment with JEG-3. The Potency with OV90 was 3550 nM (active); in the experiment with SKOV3, 708 nM (active); with Tov-21-G, 631 nM (active); in the experiment with Tov112D, 316 nM (active).

With `COC(=O)C1(C)CCC(O)C2(C)c3cc(O)c(C(C)C)cc3C(O)C(OC(C)=O)C12` (stereo unspecified), the Potency entry with C33A, in the experiment with CAOV3, in the experiment on CASKI, in the experiment with Es-2, in the experiment on HeLa and in the experiment with Hek293T was “inactive” throughout. The Potency result in the experiment on JEG-3, in the experiment with OV90, with Tov-21-G and in the experiment on Tov112D was “inactive” in each case.

Take `CCCSP(=O)(OCC)SCCC`: the Potency result in the experiment on C33A, with CAOV3, in the experiment with CASKI, with Es-2, in the experiment with HeLa and in the experiment on Hek293T was “inactive” throughout. The Potency entry with OV90, with PA-1, in the experiment on SKOV3, with Tov-21-G, in the experiment with Tov112D and in the experiment on astro was “inactive” throughout. Also, the activity, negative = cell killing in experiment [1] (at 91.6 µM (top of the series), tumour line A) is -29.2%; in experiment [1] (at 91.6 µM (top of the series), tumour line B) it was -4.25%; in [1] (at 91.6 µM (top of the series), tumour line D) it was -15.9%; in experiment [1] (at 99.2 µM (top of the series), tumour line C) it was 13.9%. In addition, in [2], the max response was 5.9%.

For the molecule `COC1CC(O[C@H]2CC[C@]3(C=O)C4CC[C@]5(C)[C@@H](C6=CC(=O)OC6)CC[C@]5(O)[C@@H]4CC[C@]3(O)C2)OC(C)C1O[C@@H]1O[C@H](CO)[C@@H](O)[C@H](O)[C@H]1O` (stereo partly specified), the Potency is 141 nM (active) in the experiment on C33A; 501 nM (active) in the experiment with CAOV3; 355 nM (active) in the experiment with Es-2; 355 nM (active) in the experiment on HeLa; 501 nM (active) in the experiment with Hek293T; 316 nM (active) in the experiment with PA-1. The Potency with SKOV3 is 447 nM (active); in the experiment with Tov-21-G it was 141 nM (active); in the experiment on Tov112D it was 100 nM (active).

Consider `COc1ccccc1CN[C@H]1C2CCN(CC2)[C@H]1C(c1ccccc1)c1ccccc1`, for which the Potency entry in the experiment with C33A, with CAOV3, in the experiment with CASKI, in the experiment with Es-2, in the experiment on HeLa and in the experiment on Hek293T was “inactive” throughout. The Potency result in the experiment with JEG-3, with PA-1, in the experiment on SKOV3, in the experiment with Tov-21-G and in the experiment on Tov112D was “inactive” throughout.

With `Cn1ncnc1COc1nn2c(-c3c(F)cccc3F)nnc2cc1C1CCC1`, the Potency result with C33A, in the experiment on CASKI, in the experiment with Es-2, in the experiment with HeLa, with Hek293T and with JEG-3 was “inactive” in each case. Besides, the Potency result with OV90, in the experiment on PA-1, in the experiment with SKOV3, with Tov-21-G and in the experiment on Tov112D was “inactive” in each case.
